# Measurements as given in the supplement of paper PMC6555819.
# Tests used:
# Assay in all cases: PBM binding z-score (relative to random genomic background probes); higher = stronger binding; sequences stand for … in GC…GCGATTGACAGCGTAGAATGAAGG
# [1] = system: FXR:RXRa (NR concentration 270 nM, RXRa partner concentration 90 nM)
# Outline: (§1)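 Binding buffer was PBS pH 7.4 with 2% milk, 0.02% Triton X-100, 1 mM DTT, 0.2 mg/mL BSA and 0.4 mg/ml salmon testes DNA. In it, ligand-free nuclear receptor dimers were incubated 1 h on custom Agilent 4×180K protein-binding microarrays carrying double-stranded probes. Antibodies against each partner (one per run) detected binding, and z-scores were calculated against random background probes after regression normalization of scanned fluorescence.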
# [2] = system: LXRa:RXRa (NR concentration 270 nM, RXRa partner concentration 90 nM)
# Outline: as §1
# [3] = system: LXRa homodimer (NR concentration 270 nM)
# Outline: as §1
# [4] = system: LXRb:RXRa (NR concentration 270 nM, RXRa partner concentration 90 nM)
# Outline: as §1
# [5] = system: LXRb homodimer (NR concentration 270 nM)
# Outline: as §1
# [6] = system: PPARa:RXRa (NR concentration 270 nM, RXRa partner concentration 90 nM)
# Outline: as §1
# [7] = system: PPARg:RXRa (NR concentration 180 nM, RXRa partner concentration 90 nM)
# Outline: as §1
# [8] = system: PPARg:RXRa 270nM:90nM, anti-RXR (NR concentration 270 nM, RXRa partner concentration 90 nM)
# Outline: as §1
# [9] = system: PPARg:RXRa 30nM:10nM, anti-RXR (NR concentration 30 nM, RXRa partner concentration 10 nM)
# Outline: as §1
# [10] = system: PPARg:RXRa 90nM:30nM, anti-RXR (NR concentration 90 nM, RXRa partner concentration 30 nM)
# Outline: as §1
Sequence,PBM binding z-score [1],PBM binding z-score [2],PBM binding z-score [3],PBM binding z-score [4],PBM binding z-score [5],PBM binding z-score [6],PBM binding z-score [7],PBM binding z-score [8],PBM binding z-score [9],PBM binding z-score [10]
TCGAGTAGGCTAGTCGGGGCATTCAGCCAACATA,-0.433,-0.611,-0.763,-0.579,-1.53,-0.209,-0.351,0.0773,0.911,0.101
ACTAGCAGCCCAAGTTTGGGTCACTCAAACAAAG,-0.21,-0.0985,-0.387,0.667,-0.605,0.976,-0.169,0.0773,-0.863,-0.372
CAGCCTAGGTCAGGGCCAGTGTAGGAGGAACGTT,1.51,1.17,-0.646,0.424,-1.41,2.1,0.721,0.845,-0.701,-0.0334
CCTAGTTGGTCAAGGTCAAACACGCTATAGGTAC,5.04,4.62,3.57,4.52,1.24,4.81,3.13,3.93,1.16,3.04
TCTCGCAGGACACGAAAGGTCAGAGCTCGACATC,2.57,3.8,2.98,3.17,0.477,3.71,1.25,2.76,2.41,2.44
CATACAGGGTCAGCTAGGCCAGAGTGGGGACGGC,4.45,2.94,0.0582,2.72,0.724,4.31,2.96,3.01,0.597,1.9
CCGAGTAGGTTATGGGGCATTCAGGCAACGGTGA,0.255,0.351,-0.0528,0.508,-0.322,2.11,3.48,4.31,2.03,3.91
ATCTCTAGGTAAAGATAGGTCAGTGAATGCAAAT,0.743,5.46,1,2.53,0.609,1.87,0.963,1.24,0.668,0.741
AGAATGAGGTTATTGAGATCAGGGAATTGCGGTC,2.32,1.71,0.125,1.34,-0.146,2.79,1.67,2.07,0.258,1.31
TAGCCTAGGTCACGCGGGCCAGTATAGTGTCGGC,5.13,3.81,0.104,2.03,-0.215,4.31,4.11,4.02,0.903,3.02
ATCTCTAGGTAAAGCTCAGTGAAAGATCGATAGA,0.281,0.0459,-0.107,-0.256,0.358,0.297,0.103,0.333,0.3,0.095
TTACCAAGGTGAAAGGTCTTTGATGCACGCCTTG,1.27,1.01,-0.494,1.07,-0.549,3.54,5.56,6.21,4.99,6.07
CGTCCAAGGTCAGTGCTAGGTCAGTGAAAGCATT,4.03,3.44,0.709,2.75,-0.278,3.28,1.44,2.57,0.1,1.31
ATCTCTAGGTAAAAGTTGAGTGAATCCCGAGGAT,0.0929,0.162,0.126,-0.0605,0.531,2.84,4.94,6.21,5.21,6.22
TCTTGTAGATCAACCAGGTTAAGAAAGCCTGAGT,0.429,0.506,-0.188,0.429,-0.277,0.901,-0.376,1.51,2.7,2.07
CAGCCTTGGTCAGGGCCAGTATAGGAGGAACGTT,-0.896,-0.936,-0.824,-0.976,-1.46,-0.531,-0.0449,-0.51,-0.686,-0.517
AACGAAAGGTCGTGAGGTGAGTATACAGAAAGGC,5.67,4.36,0.174,3.32,-0.0859,5.07,4.41,4.6,1.54,3.21
AGAACGAGGGCACGCTGAGGTGATAGCAGAGTAG,1.52,0.73,-0.584,0.0618,-1,2.18,2.3,2.19,0.193,1.29
CCTAGCAGGCCAATATGGGTCACTCAAGGCTTGA,0.719,2.76,-0.00824,1.41,-0.863,3.05,1.57,1.86,0.00421,1.15
TCGACTAGGTTAGTCGGGGCATTCAGCCAACATA,-0.0811,-0.0624,-0.672,-0.0911,-0.943,0.668,0.144,1.05,1.49,1.12
TCTAGTTGGTCAAAGGTCACACTCTCGAAATGCG,5.93,5.66,3.78,5.32,1.9,6.47,11.1,9.87,10.5,10.6
TAGCCTAGGTCATTCAGGGGCCATTATAGAAAGC,4.21,4.32,1.34,3.81,1.44,3.96,2.32,2.45,0.349,1.57
TCTAGTTGGTCAAAGGTCCCACACTCGAAATGCG,1.07,1.18,0.135,1.26,0.288,3.33,6.7,7.21,6.42,7.55
CCTATTAGTAGACCATAAGGGCAACCGAAGCTCG,0.44,0.377,0.422,0.468,0.364,0.752,0.777,1.21,0.45,0.915
